# DT40 TDP1 no CPT: qHTS for Inhibitors of human tyrosyl-DNA phosphodiesterase 1 (TDP1): qHTS in cells in absence of CPT. actives 15% (n = 420,000). DT40 Tdp1-/- hTDP1 cells, no CPT, ATP luminescence, 48 h. Potency, µM (top dose mostly 46.2 µM), inactives show at the top dose activity change, negative = growth inhibition, actives largely listed as inhibitors. AID 686978, 2013; also: potency is read from the fitted curve at half-maximal effect; nearly all actives have a fitted effect of over 55% in size
#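 Readout: luminescence from CellTiter-Glo after 30 min in the dark at RT. Cells: DT40 Tdp1-/- with stable hTDP1, 400/well. Exposure: compounds alone, ≥48 hr, 37 °C.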
# IL1B secr inh: inhibitors of inflammasome signaling (IL-1 beta secretion) | THP-1 LPS/ATP IL-1B secretion, AlphaLISA, 16 h; stronger effect = lower value | activity change, % at 57.5 µM | actives 4.7% (n = 360,000); in the data active = activity change below about -50%; inconclusive = mostly about -30% to -49%
#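 Secreted IL-1B measured by AlphaLISA bead assay after 16 h compound exposure of THP-1 cells; compounds (final up to 57.5 uM) added 1 h before LPS (250 ng/mL) and ATP (1.25 mM) stimulation; lower signal means less secretion.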
# TDP1 cell CPT: growth inhibition of DT40 Tdp1-/-;hTDP1 cells with camptothecin (screen for TDP1 inhibitors); chicken DT40 Tdp1-/-;hTDP1 cells + 20 nM CPT, ATP luminescence, 48 h; Potency, µM (top dose mostly 46.2 µM), for inactives: top-dose activity change, negative = growth inhibition, most hits filed as inhibitors; actives 12% (n = 420,000); AID 686979; also: potency is read from the fitted curve at half-maximal effect; nearly all actives have a fitted effect of over 55% in size
#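 Cell growth measured by CellTiter-Glo luminescence after a minimum 48 h, 37 C compound exposure with 20 nM CPT in Tdp1-knockout DT40 cells stably expressing hTDP1, seeded 400/well; qHTS titration format.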
# LDHA block: blocks human lactate dehydrogenase A; P00338; purified LDHA, NADH/diaphorase-resazurin fluorescence; stronger effect = lower value; actives 0.15% (n = 480,000); activity change, % (values are at about 110 or 230 µM); in the data active = activity change below about -30%; inconclusive = mostly about -25% to -30%;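 also: plate controls were DMSO wells for no effect and wells without enzyme for full effect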
#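 Human LDH5 at 2 nM final in Tris HCl pH 7.4 with 0.06 mM NADH and 0.2 mM pyruvate, reacted 5 minutes at room temperature. Remaining NADH coupled via diaphorase/resazurin; resorufin fluorescence read at 0 and 20 minutes, normalized to enzyme-free and DMSO wells.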
# RORgamma inh: blocks mouse ROR gamma transcriptional activity; P51450; Drosophila S2 Gal4-RORgamma UAS-luciferase reporter, 20 h; Potency, µM (highest dose often 53.6 µM), without a hit: at the highest dose activity change, negative = inhibition, most hits filed as inhibitors; actives 5.4% (n = 310,000); also: potency is read from the fitted curve at half-maximal effect; nearly all actives have a fitted effect of over 60% in size
# Target sequence (P51450 whole entry, looked up, the tested form may be a part): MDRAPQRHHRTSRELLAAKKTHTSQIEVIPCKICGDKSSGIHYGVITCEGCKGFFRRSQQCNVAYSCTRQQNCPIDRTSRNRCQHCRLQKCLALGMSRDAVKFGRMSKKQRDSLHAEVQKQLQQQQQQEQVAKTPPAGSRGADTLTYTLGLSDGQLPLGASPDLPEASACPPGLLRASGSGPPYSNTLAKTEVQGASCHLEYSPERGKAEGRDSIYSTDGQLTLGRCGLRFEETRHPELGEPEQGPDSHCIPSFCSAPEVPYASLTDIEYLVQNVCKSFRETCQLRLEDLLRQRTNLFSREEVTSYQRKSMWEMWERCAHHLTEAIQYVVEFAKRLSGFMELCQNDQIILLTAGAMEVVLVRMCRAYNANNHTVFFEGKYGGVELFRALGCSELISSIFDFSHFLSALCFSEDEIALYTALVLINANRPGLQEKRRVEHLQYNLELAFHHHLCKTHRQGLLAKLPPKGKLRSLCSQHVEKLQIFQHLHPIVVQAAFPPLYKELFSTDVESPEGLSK
#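 Stably transfected Drosophila Schneider cells are the test system, with ROR gamma fused to Gal4 and luciferase under UAS control; luminescence is read after 20 hr of 700 uM copper sulfate induction at ambient temperature.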
# Gal4-VP16 FLuc: Gal4-VP16 reporter inhibition counter-screen. actives 3.5% (n = 310,000). Drosophila S2 Gal4-VP16 UAS-luciferase, luminescence, 20 h. Potency, µM (highest dose often 53.6 µM), for inactives: top-dose activity, negative = inhibition, usual class: inhibitors. AID 2546;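 also: Gal4-VP16 expression switched on by copper sulfate through the metallothionein promoter; potency is read from the fitted curve at half-maximal effect; nearly all actives have a fitted effect of over 50% in size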
# Numbers without * were called inactive; ? = inconclusive; nt = no result given; ! = not active in a repeat. A selection: hits, their analogues and other compounds. The true share with any hit is near 18%. Unless noted, calls follow the shape of the dose curve; as a rule, active = well fitted curve in the direction sought with a large enough effect; inconclusive = small, poorly fitted or top-dose-only effect, or another doubt; inactive = no such curve, though single readings can be large; an effect the other way counts as inactive or inconclusive. Unless noted, % is scaled to controls: 0 for no effect and ±100 for the full control effect.
SMILES,DT40 TDP1 no CPT,IL1B secr inh,TDP1 cell CPT,LDHA block,RORgamma inh,Gal4-VP16 FLuc
COc1cnc(-c2ccccc2)[nH]c1=O,-12.5%,-4.2,-11.9%,-7.5,18.3%,-5.7%
CC(=O)c1nn(-c2cccc(Br)c2)cc1C(=O)c1ccc(Cl)cc1,7.31µM*,11.5,?,-5.2,-4.9%,-29.8%
O=C(Cn1ccccc1=S)c1ccc(Cl)c(Cl)c1,-20.7%,-81.2*,-2.2%,-1.7,nt,nt
Cc1cccc(CNC(=O)c2ccccc2NC(=O)c2cccs2)c1,nt,nt,nt,3.9,nt,nt
CCN1C(=O)/C(=C\c2nc3ccccc3c(=O)n2-c2ccccc2)c2ccccc21,8.2µM*,?,13µM*,-4.7,18.1%,-10.4%
CCC(C)c1ccc2oc(-c3ccc(Cl)c(NC(C)=O)c3)nc2c1 (stereo not given),nt,nt,nt,2.5,nt,nt
O=c1c2ccccc2sn1-c1ccc(Cl)cc1Cl,2.91µM*,-105.5*,6.51µM*,-10.7,nt,nt
Cc1cc(N)n2ncc(-c3ccc(F)cc3)c2n1,0.3%,-6.2,-12.7%,-7.7,37.9%,-22.3%
CCCn1nc(C(=O)Nc2ccc(OCC(=O)N(C)C)cc2)c2ccccc2c1=O,nt,nt,nt,8.7,nt,nt
CCOc1ccc(NC(=S)N(CCN2CCOCC2)Cc2cc3cc4c(cc3[nH]c2=O)OCCO4)cc1,-11.3%,-53.5*,?,0.1,34.9%,1.2%
OC(c1ccccc1)c1nc(-c2cccc(F)c2)cs1 (stereo not given),-23.0%,4.5,-18.5%,-1.6,nt,nt
COc1ccc(NC(=O)c2ccc3c(=O)n4nc(Nc5cccc(Cl)c5C)sc4nc3c2)cc1,3.26µM*,nt,2.91µM*,-1.8,nt,nt
Cc1cc(C(=O)N/N=C/c2ccc([N+](=O)[O-])s2)n[nH]1,5.17µM*,-5.6,5.8µM*,0.6,-40.1%,?
Cc1ccc(C)c(Cn2nc(-c3ccc(C)c(S(=O)(=O)N4CCCC4)c3)ccc2=O)c1,nt,nt,nt,2.9,nt,nt
Cc1ccc(NC(=S)NCc2ccc3c(c2)OCO3)cc1C,?,-69.1*,-0.2%,-9.3,12.6µM*,?
CC1(C)CC(=O)C=C(c2ccc(-c3cccc4c3sc3ccccc34)cc2)C1=O,18.4µM*,-6.3,?,-2.9,nt,nt
OC(CNCc1ccc(F)cc1)(c1ccc(F)cc1)c1ccc(F)cc1,?,-54.7*,23.1µM*,0.0,5.6%,-8.1%
Cc1ccc(S(=O)(=O)N2CCN(C(=O)NCC3CN(CC(C)C)CCO3)CC2)cc1 (stereo not given),nt,nt,nt,4.6,nt,nt
COc1ccc(-c2nc(-c3ccccc3)c(-c3ccc(F)cc3)[nH]2)c(OC)c1C,?,nt,20.6µM*,2.2,nt,nt
CCOC(=O)C1=CN(Cc2cccc(-c3ccc(Cl)nc3)c2)S(=O)(=O)N(C)C1C (stereo not given),20.6µM*,?,23.1µM*,2.1,nt,nt
O=C(C1CCN(c2nnc(-n3cccc3)s2)CC1)N1CCN(Cc2ccc3c(c2)OCO3)CC1,14.6µM*,2.1,?,-11.5,1.2%,-2.8%
CCN(c1cccc(C)c1)S(=O)(=O)c1cc(Br)cc2c1N(C(C)=O)C(C)C2 (stereo not given),20.6µM*,nt,23.1µM*,-2.2,nt,nt
O=C(COc1cccc(Br)c1)NN=C1c2ccccc2-c2ccccc21,?,-2.6,0.5%,-7.2,20µM*,?
COc1ccc(CCNC(=O)c2sc(NC3CC3)nc2C)cc1,nt,nt,nt,-4.8,nt,nt
CC(=O)N1CCN(CCS(=O)(=O)c2cc(Cl)ccc2Cl)CC1,?,-65.4*,?,-5.3,nt,nt
SMILES,DT40 TDP1 no CPT,IL1B secr inh,TDP1 cell CPT,LDHA block,RORgamma inh,Gal4-VP16 FLuc
Cc1ccc(Cl)cc1N1CCN(S(=O)(=O)c2ccc3c(c2)CC(C)N3C(=O)C2CCC2)CC1 (stereo not given),?,nt,-25.9%,-8.3,nt,nt
Cc1oc(-c2ccccc2)nc1CC(=O)NCCN(C(C)C)C(C)C,nt,nt,nt,-24.9,nt,nt
CCOc1cccc(-c2c(C(=O)N/N=C/c3sccc3C)nnn2-c2nonc2N)c1,?,?,-29.6%,-0.9,5.62µM*,4.47µM*
Nc1nc(CN2CCN(C(=O)c3cc(Cl)cc(Cl)c3)CC2)nc2ccccc12,nt,nt,nt,1.0,nt,nt
Cc1ccc(NC(=O)CSCc2nc3ccccc3c(=O)[nH]2)cc1,nt,nt,nt,4.1,nt,nt
CCCOc1c(C(=O)OC)sc2ccc(NC(=O)c3cccc(F)c3)cc12,nt,nt,nt,-0.1,nt,nt
CCCn1nc(C(=O)Nc2nc(C)c(C(C)=O)s2)c2ccccc2c1=O,nt,nt,nt,-10.2,nt,nt
Nc1nc2ccccc2n1C(=O)CCc1ccccc1,18.4µM*,4.2,?,-4.2,16.1%,18.8%
c1ccc(Cn2ncc3c(N4CCN(C(c5ccccc5)c5ccccc5)CC4)ncnc32)cc1,20.6µM*,-0.8,18.4µM*,0.3,15.2%,-14.8%
COc1cccc(Cn2cccc(NC(=O)Nc3ccc(C#N)cc3)c2=O)c1,8.2µM*,-3.7,18.4µM*,-3.9,?,-16.6%
N#CC1=C(N)Oc2cc(N)ccc2C1C1CCCCC1 (stereo not given),20.6µM*,?,?,1.2,-15.0%,-7.8%
CCc1ccc(OCC(=O)NC(C)C)cc1,6.3%,-20.0,7.5%,-1.1,-2.3%,-7.4%
Oc1ccc(C2CNCc3sccc32)cc1O (stereo not given),20.6µM*,2.9,14.6µM*,17.5,nt,nt
Cc1ccc(-n2ncc3c(NCc4cccnc4)ncnc32)c(C)c1,5.17µM*,-13.4,16.4µM*,-3.2,?,17.8µM*
O=C(O)CSc1nc2ccccc2c(=O)[nH]1,0.1%,-5.0,-1.1%,0.7,7.0%,-6.8%
Cc1ccc(NC(=O)CCc2c[nH]c3ccccc23)cc1,nt,nt,nt,9.4,nt,nt
CCCNC(=O)c1cc(C2CCCCN2C(=O)c2ccc3c(c2)CCO3)on1 (stereo not given),-23.8%,8.9,-12.2%,-5.8,nt,nt
CCCCc1ccc(-c2csc(NC(=O)COCc3nc4ccccc4c(=O)[nH]3)n2)cc1,nt,nt,nt,3.0,nt,nt
C=C(C)Cn1c(CCn2c3ccccc3c3ccccc32)n[nH]c1=S,5.8µM*,19.2,9.2µM*,-1.9,?,1µM*
Cc1ccc2[nH]c(C(=O)NCc3ccc4c(c3)OCO4)cc2c1,nt,nt,nt,-5.8,nt,nt
CCCC(=O)Nc1ccc(C(=O)Nc2cc(C)cc(C)c2)cc1,nt,nt,nt,-1.0,nt,nt

# Screening data as filed in PubChem.
